High-throughput results (PubChem BioAssay)
STAT1 activator: STAT1 signaling activators, primary screen, cell-based, HTS, luciferase reporter | NIH 3T3 STAT1-luciferase reporter, IFN-gamma, luminescence; 100% = IFN-gamma alone, no compound | activation (% of control), % at 5.5 µM | 200,000 compounds, 2.6% hits | AID 932, 2007;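 active means activation above the screen-wide mean activation plus 3 SD, cut at about 130% in these data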
Wee1 stabilizer: Wee1 degradation inhibitors, primary screen, cell-based, HeLa, Wee1K328M-luciferase, luminescence. Wee1-like protein kinase (Homo sapiens), P30291. HeLa Luc-Wee1K328M stability; 100% = proteasome inhibitor MG132 effect. reporter increase, % at 5 µM. AID 1321, 2008. 220,000 compounds, 1.2% hits;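 active means activation above the mean of all tested compounds plus 3 SD, set per screening run, cut at about 8.8% in these data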;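 further: cells exposed to compound for 20 h before luminescence read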
Target sequence (P30291 whole entry K328M): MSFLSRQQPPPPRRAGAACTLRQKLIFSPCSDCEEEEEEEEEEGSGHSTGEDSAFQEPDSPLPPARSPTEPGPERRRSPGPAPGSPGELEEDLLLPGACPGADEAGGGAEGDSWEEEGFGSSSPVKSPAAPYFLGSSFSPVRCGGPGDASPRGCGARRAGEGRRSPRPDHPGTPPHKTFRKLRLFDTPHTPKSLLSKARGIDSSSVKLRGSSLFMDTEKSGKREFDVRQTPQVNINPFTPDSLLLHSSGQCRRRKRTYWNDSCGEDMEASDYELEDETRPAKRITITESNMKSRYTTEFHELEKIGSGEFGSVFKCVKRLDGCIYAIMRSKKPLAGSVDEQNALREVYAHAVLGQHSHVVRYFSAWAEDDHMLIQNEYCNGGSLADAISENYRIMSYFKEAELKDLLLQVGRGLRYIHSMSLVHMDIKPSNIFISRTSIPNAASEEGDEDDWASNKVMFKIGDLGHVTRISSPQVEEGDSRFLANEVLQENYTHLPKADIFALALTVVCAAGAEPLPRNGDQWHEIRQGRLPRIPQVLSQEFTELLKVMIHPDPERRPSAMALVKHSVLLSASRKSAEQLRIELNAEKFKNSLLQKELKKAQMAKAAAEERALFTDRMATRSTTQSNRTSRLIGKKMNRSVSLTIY
NF-kB neuron act: activators of NF-kB expression in neurons, primary screen, cell-based, HTS | human neuronal cells, NF-kB reporter expression; stronger effect = higher value | fold change at 12.5 µM | 190,000 compounds, 1.6% hits | AID 1239, 2008; in the data active means fold change above about 3.3
APP 5'UTR act: activators of APP 5'UTR luciferase reporter, primary screen, SH-SY5Y cells | SH-SY5Y APP 5'UTR luciferase reporter, luminescence; zero percent = DMSO vehicle wells | activation, % at 2 µM | 190,000 compounds, 1% hits;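 active means activation above a set limit, based on mean plus 3 SD of controls, cut at about 140% in these data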
APP 5UTR inh: inhibitors of APP translation via 5'UTR reporter, primary screen, APP 5'UTR luciferase, SH-SY5Y cells. SH-SY5Y APP 5'UTR-luciferase reporter, luminescence. inhibition, % at 2 µM. 190,000 compounds, 0.82% hits. AID 1285, 2008;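 active means inhibition above a set limit, derived from the sample mean plus 3 SD, cut at about 45% in these data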
Hsp70 activator: Hsp70 transcriptional activators, primary screen, cell-based, HeLa, Hsp70 promoter luciferase, luminescence, 10 µM | HeLa Hsp70 promoter luciferase reporter; scaled: vehicle 0, proteasome-inhibitor control 100% | activation, % at 10 µM | 200,000 compounds, 0.04% hits;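 active means activation above the mean across all tested compounds plus 3 SD, cutoff set per campaign, cut at about 5.5% in these data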
A number is an active result; - = inactive; . = not tested or not shown. The list is not random: actives were taken first. Their share in the collection is about 4.8%.

SMILES | STAT1 activator | Wee1 stabilizer | NF-kB neuron act | APP 5'UTR act | APP 5UTR inh | Hsp70 activator
O=C(Nc1cccc(/C=C/c2nc3ccccc3c(=O)[nH]2)c1)c1ccccc1Cl | . | - | . | . | . | .
COc1cc(/C=C/c2[nH]c(=O)[nH]c(=O)c2[N+](=O)[O-])ccc1OCCC(C)C | - | - | - | - | - | -
CC(C)(C)c1ccc(NC(=O)Nc2ccc(OCC(=O)N3CCOCC3)cc2)cc1 | 134 | - | 5.3 | - | - | -
Cc1ccc(C(=O)N/N=C/c2ccc3c(c2)OCO3)o1 | 138 | - | - | - | - | -
CC1CCc2sc(C(=O)OC(C)C(=O)Nc3ncc(Cl)cc3Cl)cc2C1 (centres undefined) | - | 10 | - | - | - | -
CCOC(=O)CC1(C)SC(NC(C)=O)=NN1C(C)=O (centres undefined) | - | - | - | - | - | -
COc1ccc(OCC(=O)Nc2cccc(OC)c2)cc1 | - | - | - | - | - | -
Nc1ccc2c(c1)sc1ccccc12 | 129.6 | - | - | - | - | -
O=S(=O)(Nc1ccc(-c2nc3cccnc3s2)cc1)c1ccccc1F | . | - | . | . | . | .
N#C/C(=C\c1ccc(OCc2cccc(C(=O)O)c2)cc1)C(=O)NCc1ccco1 | . | 9.2 | . | . | . | .
CN(C)c1ccc(-c2nn3c(-c4ccccc4Cl)nnc3s2)cc1 | - | - | - | - | 90 | -
CCN(CC)S(=O)(=O)c1ccc(NC(=O)COC(=O)c2ccc(-n3nc(C)cc3C)cc2)cc1 | - | - | - | - | - | -
Oc1ccc(Nc2nc(-c3ccc4ccccc4c3)cs2)cc1 | - | - | - | - | - | -
O=C(c1cc(F)ccc1F)C1CCCN(C(=O)c2ccc(F)cc2Cl)C1 (centres undefined) | - | - | - | - | - | -
Cc1ccc(S(=O)(=O)c2ccc(Oc3cccc(C)c3)cc2)cc1 | - | - | - | - | - | -
CCCNc1nc(N)nc(-c2cc(Cl)ccc2OC)n1 | - | - | - | - | - | -
Cc1ccc(/C=C/C(=O)c2cc(Br)ccc2OC(=O)c2ccco2)cc1 | - | - | - | - | 51 | -
Cc1cc(N2CCOCC2)ccc1/C=C1\NC(=O)N(CC(=O)Nc2ccc(F)cc2)C1=O | 131 | - | - | - | - | -
O=C(CSc1nnc2ccccn12)Nc1ccc2c(c1)OCCO2 | 139.1 | - | - | - | - | -
O=C(O)C(=O)/C(=C\c1ccccc1)c1ccc2ccccc2n1 | 144 | - | - | - | - | -
COc1cc(/C=C(\C#N)C(=O)NCc2ccccc2)ccc1OCc1ccc(C(=O)O)cc1 | . | 10.6 | . | . | . | .
NS(=O)(=O)c1ccc(CCNC(=O)C2CCN(S(=O)(=O)c3ccccc3)CC2)cc1 | - | - | - | - | - | -
Cc1ccc(NC(=O)Nc2nnc(-c3ccccc3)o2)cc1 | - | - | - | - | - | -
CCOC(=O)c1c(NC(=O)Nc2ccc(C)cc2)sc2c1CCN(C)C2 | . | 10 | . | . | . | .
CCC(CC)NC(=O)c1cc([N+](=O)[O-])ccc1N1CCOCC1 | - | - | - | - | - | -
SMILES | STAT1 activator | Wee1 stabilizer | NF-kB neuron act | APP 5'UTR act | APP 5UTR inh | Hsp70 activator
Cc1cccc(N2CCN(C(=O)C(NS(=O)(=O)c3cccs3)c3ccccc3)CC2)c1C (centres undefined) | - | - | - | - | - | -
CC(=O)Oc1ccc(Cl)cc1/C=C/c1cc(OC(C)=O)c2ccccc2n1 | - | - | - | - | - | -
Fc1ccccc1CSc1nnc(-c2cccs2)o1 | 146 | - | 4.1 | - | - | -
Cc1cccc(Nc2ncc3c(n2)CC(c2ccco2)CC3=O)c1 (centres undefined) | - | - | - | - | - | -
CCCCNC(=S)N/N=C/C1=CCC2CC1C2(C)C (centres undefined) | - | 8.9 | - | - | - | -
CCCc1nnc(NC(=O)c2cccnc2)s1 | . | - | . | . | . | .
O=C(/C=C/c1ccc(Cl)cc1Cl)Nc1cccc(S(=O)(=O)NC2=NCCC2)c1 | - | - | 7.2 | - | - | -
O=C(N/N=C/c1sc2ccccc2c1O)c1ccccc1 | - | - | - | - | 53 | -
